According to PubChem BioAssay (NCI):
This is part of a sample that, as a whole, favours compounds with a hit. Of some 83,000 tested, about 20% had one in any assay.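 Negative percent growth values reflect cell death: -40 means 40% of the cells present at the start died, and -100 means all died.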 Values without a mark were called inactive. The source made the active and inactive calls. Rule for the calls: active = growth percent below 10; inactive = the rest.

What follows are compounds tested on HL-60(TB) leukemia (assay: NCI-60 one-dose screen, 48 h (100 = growth as untreated, 0 = no growth, -100 = all killed)). Conditions: 10 µM unless noted.
`COc1cccc(/C=C/c2nc3ccccc3c(=O)n2CC(=O)Nc2ccccc2)c1` showed a growth of 97.7%. `COc1ccc(C2=NN(C(=O)[C@H]3[C@@H](c4ccco4)c4sc(=O)[nH]c4S[C@@H]3C)C(c3ccc4ccccc4c3)C2)cc1` (some centres not stated) was tested, and the growth was 2.93% (active). `O=C1Nc2ccc(Cl)cc2/C1=C/c1ccc(OCc2ccc(Br)cc2F)cc1` was tested, and the growth was 83.2%. For `O=C(c1ccc(Cl)cc1)C1[C@H](c2ccc(Br)cc2)[C@@H](c2ccccc2)NC12C(=O)Nc1ccc(Br)cc12` (some centres not stated), the growth was -42.8% (active). With `Cc1ccc(C2CC(c3ccc(S(=O)(=O)NCCNc4nc(Nc5ccc(F)cc5)nc(N(C)C)n4)cc3)=Nc3c(N)nc(N)nc3N2)cc1` (configuration not stated) the growth was -10.4% (active). `Cc1ccc(O)cc1Nc1nc(SCCN2CCOCC2)nc2c1cnn2CC(Cl)c1ccc(Br)cc1` (configuration not stated) was tested, and the growth was -49.7% (active). Work on `COc1ccc(-c2ccc(SCC(=O)Nc3ccc(C#N)cc3)nn2)cc1` yielded a growth of 95.8%. Work on `CC1=C(C(=O)c2ccccc2)C(c2cccc3ccccc23)n2c(nc3ccccc32)N1` (configuration not stated) yielded a growth of 58.6%. `Cn1c(O)c(N=Nc2nc(-c3cc4ccccc4oc3=O)cs2)c2cc(Br)ccc21` showed a growth of 96.6%. For `Cc1ccc2sc3c(c2c1)Oc1nc[nH]c(=O)c1C3c1cccc(F)c1` (configuration not stated), the growth was 99.3%. Work on `COc1ccc(-c2nc3ccccc3n2CC(=O)N=Nc2c(O)[nH]c3ccc(Br)cc23)cc1` yielded a growth of 45.2%. For `C#CCOc1cc(N(CC)CC)ccc1C(C(=O)NC(C)(C)C)N(C(=O)C1CCc2cc(F)ccc2O1)c1ccc(F)cc1` (configuration not stated), the growth was 3.9% (active).
